# aSyn 5UTR act – Activators via SNCA 5'UTR binding, MLPCN | alpha-synuclein 5'UTR reporter, activators screen | activity score, % (tested at 7.5 µM), hits read low | hit rate 7.1% among 300,000; in the data active = activity score below about -60%
# * marks the source's active call; other numbers are inactive results. A selection follows.
SMILES,aSyn 5UTR act
Cc1ccnc(SCC(=O)c2ccc(Br)cc2)c1C#N,-198*
O=C(CSCc1ccccc1)N1CCN(c2ccccc2)CC1,-103*
CN1CCN(c2ccc(NC(=O)c3cccc(OCc4ccccc4)c3)cc2)CC1,-85*
Cc1[nH]c2ccccc2c(=O)c1CN(C)Cc1ccccc1,-89*
COc1cccc(Nc2nnc(SCc3nc4ccccc4s3)s2)c1,-208*
CCN(CC)c1ccc(/C=C(/C#N)c2nc3ccccc3[nH]2)c(OC(C)C)c1,-211*
Cc1c(NS(C)(=O)=O)cccc1-c1nc2cccnc2s1,-64*
CC(=O)Nc1nc(-c2ccc(Cl)cc2)ns1,-206*
C#Cc1ccc([C@@H]2C=C(C(=O)N3CCN(Cc4ccccc4)CC3)O[C@H](OCCCCO)C2)cc1,99
Cc1ccc(C(=O)c2ccc(N3CCOCC3)c(F)c2)cc1,-109*
Cc1ccc(NC(=O)c2ccc(OC(=O)COc3ccc(Cl)cc3C)cc2)cc1,-79*
Nc1[nH]n2c(=O)cc(-c3ccccc3)nc2c1N=Nc1ccccc1,68
CCCCNc1c(-c2ccc(SC3CCCCC3)cc2)nc2ccccn12,-83*
O=C(Nc1nnc(-c2ccccc2)s1)c1ccccc1O,-153*
CCOC(=O)c1c(C)[nH]c2c1cc(O)c1ccccc12,-189*
O=C(/C=C/NCc1cccnc1)c1ccc(-c2ccccc2)cc1,-81*
CN1CCN(c2ccc(NC(=S)NC(=O)/C=C/c3ccco3)cc2)CC1,-147*
CCC(=O)C1CCCN(C(=O)CCc2nnc(C3(c4ccc(Cl)cc4)CCC3)o2)C1 (configuration not stated),-62*
O=C(Nc1cccc([N+](=O)[O-])c1)c1[nH]ncc1Cl,-227*
O=S(=O)(Nc1ccc2c(c1)OCCO2)c1cccs1,-91*
Cc1nc2ncccn2c1-c1csc(Nc2ccc(O)cc2)n1,-67*
O=C(Nc1ccc(Oc2c(F)c(F)c(F)c(F)c2F)cc1)OC1CCN2Cc3ccccc3N=C12 (configuration not stated),104
Cc1ccc(O)c(NC(=O)c2cc(-c3ccccc3Cl)on2)c1,-173*
CCOC(=O)c1ccc(S(=O)(=O)NCCN(CC)CC)cc1,52
O=C(Nc1ccc(N2CCOCC2)c(Cl)c1)c1cc(F)c(F)cc1Cl,-64*
SMILES,aSyn 5UTR act
COc1ccc(NC(=O)Nc2cc(C)ccc2F)cc1,-164*
Cc1ccc(C(=O)O/N=C(\N)Cc2ccc([N+](=O)[O-])cc2)c(Cl)c1,-73*
O=C(CCCc1ccccc1)Nc1ccccn1,-111*
Cc1cc(C(=O)Nc2ccc3c(c2)OCO3)cs1,-233*
c1ccc(Nc2cccc(Nc3ccccc3)n2)cc1,-125*
O=c1c2ccccc2c(C=Nc2cccc(O)c2)c(O)n1-c1ccc2c(c1)OCO2,-151*
Cc1csc(SCc2nnc(-c3ccc(Cl)cc3)o2)n1,-173*
O=C(CSc1nnc(-c2ccc(O)cc2)o1)Nc1ccc2c(c1)OCCO2,-83*
Cc1ccc(-c2onc3ccc(Cl)cc23)cc1,-63*
N#C/C(=N/Nc1ccc([N+](=O)[O-])cc1)C(=N)N1CCCCC1,-86*
Cc1ccc(O)c(-c2cc(-c3cccc(F)c3)n[nH]2)c1,-96*
N/C(=N\OCc1ccccc1)c1nonc1N,-98*
O=C(Nc1ccc(F)cc1)c1ccc2snnc2c1,-92*
O=C(Nc1ccc(CN2CCOCC2)cc1)c1ccc(-c2cccc(Cl)c2)o1,-83*
Cc1cc(SC(C)C(=O)NCC(=O)Nc2ccc(F)c(F)c2F)nc2ccccc12 (configuration not stated),46
Cn1c(CNc2nc3ccccc3n2C)nc2ccccc21,-81*
CCOc1ccc(-c2nc(-c3ccncc3)no2)cc1OCC,-95*
Cc1cc(-c2nc3ncccc3o2)ccc1N,-111*
COc1cccc2c1C(=O)c1ccc3ccccc3c1C2=O,-141*
Cc1ccc(/C=N/NC(=O)NC23CC4CC(CC(C4)C2)C3)o1,-83*
COc1ccc(-c2nc3ccccn3c2CN2CCN(c3ccccc3F)CC2)cc1,-76*
CCSc1ncc(/C=N/Nc2ccccc2)n1C,-109*
O=C1NC(c2ccccc2)=N/C1=C/c1ccco1,-270*
CNc1ncc(C(=O)c2ccccc2)s1,-66*
C/C(=N\NC(=O)CSc1nc(C)[nH]c1[N+](=O)[O-])c1ccc(F)cc1,-109*
SMILES,aSyn 5UTR act
COc1ccc(-c2nc(C#N)c(NCC3CCCO3)o2)cc1OC (configuration not stated),-74*
Nn1c(SCc2ccc(F)cc2)nnc1-c1ccccn1,-68*
CC1Cc2ccccc2N1C(=O)CSc1ncc(-c2ccc(F)cc2)n1C (configuration not stated),-126*
Cc1ccc(NC(=O)COC(=O)COc2ccc(Cl)cc2C)c([N+](=O)[O-])c1,-65*
CCC(=O)Nc1ccc2oc(-c3cccnc3)nc2c1,-101*
COc1cc(/C=N/OCC(=O)NC2CCCCC2)ccc1OCc1ccccc1,-97*
O=C(CN1CCCC1)Nc1nnc(-c2cccs2)s1,-118*
COc1ccc(-c2ccc(-c3nnc(-c4ccncc4)o3)cc2)cc1,-115*
Nc1nc(-c2ccccc2)cn1/N=C/c1ccccc1,-138*
CCN(CC)c1ccc(/C=C2\SC(N)=NC2=O)cc1,-114*
Cn1c(SCc2ccc3c(c2)OCO3)nnc1-c1ccccc1,-80*
O=[N+]([O-])c1cccc(-c2cnc3ccccc3n2)c1,-93*
COc1ccc(NC(=O)C(=O)NCC2CCCN2S(=O)(=O)c2ccc(C)cc2)cc1 (configuration not stated),91

# Source: PubChem
